Screening results as filed in PubChem BioAssay.
C diff HTS: blocks growth of Clostridium difficile; Clostridium difficile clinical isolate growth, OD600, 24 h; hits give low values; growth activity, negative = inhibition, % at 16 µg/mL (by protocol); hit rate 0.25% among 86,000; AID 1259249;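 active = mean growth activity at or below -80% and every replicate also at or below -80%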;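 also: 0% = DMSO wells and -100% = levofloxacin 16 µg/mL wells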
Pf Dd2 growth: blocks growth of Plasmodium falciparum Dd2 parasites. AID 1159554. P. falciparum Dd2 growth, SYBR Green, 72 h; hits give low values. activity change, % at 10 µM. hit rate 2.3% among 94,000; in the data active = activity change below about -80%
T cruzi growth: blocks T. cruzi growth in NIH3T3 culture | T. cruzi beta-gal in NIH3T3, GalScreen luminescence, 90 h | inhibition, % at 8.34 µM | hit rate 5.9% among 77,000 | AID 624255;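 active = mean inhibition above about 93%, with at least 55% of replicates each passing it, limit read from the data, passing the limit was not always enough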
An asterisk follows results filed as active; . = no result given. A selection: hits, their analogues and other compounds. The true share with any hit is near 6.7%.

SMILES | C diff HTS | Pf Dd2 growth | T cruzi growth
CCCNC(=O)C[C@H]1C[C@@H]2c3cc(NC(=O)CC4CC4)ccc3O[C@@H]2[C@H](CO)O1 | 0.7 | 19.0 | -15.1
O=C(Cc1ccccc1)N1CC[C@H]2[C@H](CO)Nc3ccc(Br)cc3[C@H]21 | 15.7 | 19.3 | 21.4
Cc1ccc(S(=O)(=O)Nc2ccc3c(c2)C(=O)N([C@@H](C)CO)C[C@H](C)[C@H](CN(C)Cc2ccccc2)OCCCC[C@H](C)O3)cc1 | 2.2 | -55.3 | 39.4
C[C@@H]1CCCCO[C@H](CN(C)Cc2ccc(Cl)c(Cl)c2)[C@H](C)CN([C@@H](C)CO)C(=O)c2cc(NC(=O)Nc3ccccc3)ccc2O1 | 7.8 | -84.9* | 76.1
CO[C@@H]1CN(C)C(=O)c2cc(NC(=O)c3cnccn3)ccc2OC[C@@H](C)N(CC2CC2)C[C@@H]1C | 13.8 | 10.7 | .
C[C@H](O)C#Cc1cnc2c(c1)C(=O)N([C@H](C)CO)C[C@H](C)[C@@H](CN(C)Cc1cccc(F)c1)O2 | -4.7 | -2.0 | -6.9
COc1ccc(-c2ccc([C@@H]3[C@@H](C#N)N(C(=O)C4CC4)[C@H]3CO)cc2)cc1 | -4.2 | -34.7 | 79.6
O=C(Nc1cc(F)ccc1F)N1CCCCN2[C@H](CO)[C@@H](c3ccc(-c4cccnc4)cc3)[C@H]2C1 | -9.6 | -26.3 | 60.9
C[C@H](O)C#Cc1ccc2c(c1)O[C@H](CN(C)Cc1ccncc1)[C@@H](C)CN([C@H](C)CO)S2(=O)=O | 3.3 | -38.5 | 56.8
CC(C)C#Cc1cnc2c(c1)C(=O)N([C@H](C)CO)C[C@H](C)[C@@H](CN(C)Cc1cncnc1)O2 | 0.7 | 25.8 | -35.7
C[C@H]1CCCCO[C@H](CN(C)C(=O)Nc2ccc(C(F)(F)F)cc2)[C@@H](C)CN([C@@H](C)CO)C(=O)c2cc(NC(=O)Nc3ccccc3)ccc2O1 | -3.3 | -83.2* | .
O=C(Nc1cccc(F)c1)N1CCCCN2[C@H](C1)[C@H](c1ccc(-c3ccncc3)cc1)[C@@H]2CO | -0.7 | -19.7 | 76.4
C[C@@H]1CCCCO[C@H](CN(C)Cc2ccccc2)[C@H](C)CN([C@@H](C)CO)C(=O)c2cc(NC(=O)c3ccccc3)ccc2O1 | -3.2 | -46.6 | 54.5
C[C@@H]1CN([C@@H](C)CO)C(=O)c2c(c3ccccc3n2C)-c2ccccc2CO[C@@H]1CN(C)Cc1ccc2c(c1)OCO2 | 18.0 | -82.8* | .
OC[C@@H]1Nc2ccc(C#Cc3ccc(F)cc3)cc2[C@H]2NCC[C@@H]12 | 48.0 | -89.5* | .
C[C@@H]1CN([C@@H](C)CO)C(=O)c2cc(NC(=O)Nc3ccc4c(c3)OCO4)ccc2O[C@@H]1CN(C)S(=O)(=O)c1ccc(Cl)cc1 | 0.3 | 8.3 | 51.6
OC[C@H]1[C@H](c2ccc(C#CC3(O)CCCC3)cc2)[C@@H]2CN(Cc3ccncc3)CCCCN12 | -1.0 | -6.3 | 5.6
COc1cccc(C#Cc2cnc3c(c2)C(=O)N([C@@H](C)CO)C[C@H](C)[C@H](CN(C)C)O3)c1 | 10.5 | -43.1 | 85.8
Cc1noc(C)c1NC(=O)Nc1ccc2c(c1)C(=O)N([C@@H](C)CO)C[C@H](C)[C@@H](CN(C)Cc1ccc(Cl)c(Cl)c1)OCCCC[C@@H](C)O2 | 6.1 | -85.3* | 108.8
CN(C)CC(=O)N1CCCCN2[C@H](CO)[C@@H](c3ccc(-c4cncnc4)cc3)[C@H]2C1 | -1.4 | 22.9 | -17.8
C[C@H](CO)N1C[C@H](C)[C@@H](CN(C)C(=O)c2ccccc2)OCCCC[C@H](C)Oc2ccc(NC(=O)Nc3ccc(C(F)(F)F)cc3)cc2C1=O | -0.9 | 57.6 | -56.3
O=C(Cc1ccccc1)N1CC(=O)N2[C@H](CO)[C@H](c3ccc(C#CCc4ccccc4)cc3)[C@H]2C1 | -14.8 | -88.5* | .
O=C(Cc1ccccc1)N1CC(=O)N2[C@H](CO)[C@@H](c3ccc(C#CCc4ccccc4)cc3)[C@H]2C1 | 38.1 | -43.3 | .
C[C@H]1CN([C@@H](C)CO)C(=O)c2cccc(NS(=O)(=O)c3ccccc3)c2O[C@H]1CN(C)Cc1ccc(C(=O)Nc2ccccc2N)cc1 | 5.6 | -88.2* | .
C[C@@H]1CN([C@H](C)CO)C(=O)c2c(c3ccccc3n2C)-c2ccccc2CO[C@@H]1CN(C)Cc1cccc(O)c1 | -5.7 | -88.1* | .
COc1ccccc1C#Cc1ccc2c(c1)O[C@@H](CN(C)C)[C@H](C)CN([C@H](C)CO)S2(=O)=O | 2.8 | -59.0 | .
COc1cccc(NC(=O)N[C@H]2CC[C@H](CC(=O)N3CCN(C)CC3)O[C@H]2CO)c1 | 3.4 | 8.9 | -13.2
C/C=C/c1ccc([C@@H]2[C@@H](CN(C)C(=O)C3CC3)N(C(=O)C3CC3)[C@H]2CO)cc1 | 1.8 | -7.0 | 23.5
C[C@H]1CN([C@@H](C)CO)C(=O)c2cc(C#CCN(C)C)cnc2O[C@H]1CN(C)C(=O)Nc1ccccc1F | 1.5 | 7.2 | -181.4
CCCC(=O)Nc1ccc2c(c1)C(=O)N(C)C[C@H](OC)[C@H](C)CN(CC1CCCC1)[C@H](C)CO2 | . | -1.1 | -14.6
